# Source: the supplement of paper PMC12808144
# Unmarked numbers belong to inactive results.
# Legend:
# [1] = tested on: Mel-DCC-11; assay: cell viability relative to DMSO control (fraction of DMSO control); higher = less cytotoxic, active = 0.5 or less; details: 1 µM; 120 h
# How it was run: (§1)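 Three cell types were screened against 315 approved anti-cancer drugs from TargetMol, acoustically pre-spotted in 384-well plates at 1 µM in duplicate over 120 h: NHEM-hTERT immortalized melanocytes (2500/well), patient-derived Mel-DCC-11 and its resistant subline Mel-DCC-11-R (both 1500/well), all in 40 µl per well. The subline was tested alone and with 8 µM of its selecting drug. Viability, measured by luminescence, was normalised to vehicle controls and averaged across duplicates, with ATPlite 1step as the readout.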
# [2] = tested on: NHEM-hTERT; assay: as above; details: 1 µM; 120 h
# How it was run: as §1
# [3] = tested on: Mel-DCC-11-R; assay: cell viability relative to DMSO control (fraction of DMSO control); higher = less cytotoxic, active = 0.8 or less; details: 1 µM, 120 h
# How it was run: as §1
SMILES,cell viability [1],cell viability [2],cell viability ([3]; vemurafenib co-treatment 0 µM),cell viability ([3]; vemurafenib co-treatment 8 µM)
CC(C)(C)c1nc(-c2cccc(NS(=O)(=O)c3c(F)cccc3F)c2F)c(-c2ccnc(N)n2)s1 [Dabrafenib],0.332 (active),0.976,1.03,0.894
CC#CC(=O)N1CCC[C@H]1c1nc(-c2ccc(C(=O)Nc3ccccn3)cc2)c2c(N)nccn12 [Acalabrutinib],1.12,1,1.04,1
COc1cccc2c1C(=O)c1c(O)c3c(c(O)c1C2=O)C[C@@](O)(C(=O)CO)C[C@@H]3O[C@H]1C[C@H](N)[C@@H](O)[C@H](C)O1.Cl [Epirubicin hydrochloride],0.286 (active),0.647,0.426 (active),0.183 (active)
CNNCc1ccc(C(=O)NC(C)C)cc1.Cl [Procarbazine hydrochloride],1.18,1.13,1.04,1.25
Nc1cccc2c1C(=O)N(C1CCC(=O)NC1=O)C2=O (centres undefined) [Pomalidomide],1.03,1.15,1,1.25
COc1cc2ncnc(Nc3ccc(F)c(Cl)c3)c2cc1OCCCN1CCOCC1 [Gefitinib],1.08,0.905,0.893,0.629 (active)
C=CC(=O)N1CCC[C@@H](n2nc(-c3ccc(Oc4ccccc4)cc3)c3c(N)ncnc32)C1 [Ibrutinib],0.492 (active),1.05,0.855,0.733 (active)
CC1(C)NC(=O)N(c2ccc([N+](=O)[O-])c(C(F)(F)F)c2)C1=O [Nilutamide],1.09,1.19,1.03,0.997
Nc1ccn([C@@H]2O[C@H](CO)[C@@H](O)[C@@H]2O)c(=O)n1 [Cytarabine],0.87,0.886,0.654 (active),0.936
CC(C)C[C@@H](NC(=O)[C@H](O)[C@@H](N)Cc1ccccc1)C(=O)O.Cl [Bestatin hydrochloride],1.15,1.08,0.993,1.14
Cc1ccc(NC(=O)c2ccc(CN3CCN(C)CC3)cc2)cc1Nc1nc(-c2cccnc2)cs1 [Masitinib],1.25,0.801,1.1,0.944
O=C(c1cc(Cc2n[nH]c(=O)c3ccccc23)ccc1F)N1CCN(C(=O)C2CC2)CC1 [Olaparib],0.809,0.988,1.09,0.92
O=C(/C=C\n1cnc(-c2cc(C(F)(F)F)cc(C(F)(F)F)c2)n1)NNc1cnccn1 [Selinexor],0.445 (active),0.73,1.59,0.678 (active)
N#CC[C@H](C1CCCC1)n1cc(-c2ncnc3[nH]ccc23)cn1 [(R)-Ruxolitinib],1.03,1.1,0.967,1.03
CC(C)[C@H](NC(=O)[C@H](CC(=O)O)NC(=O)[C@H](CCCCN)NC(=O)[C@@H](N)CCCNC(=N)N)C(=O)N[C@@H](Cc1ccc(O)cc1)C(=O)O [Thymopentin],1.13,1.01,1.21,1.04
CC(C)NCC(O)COc1cccc2ccccc12.Cl (centres undefined) [Propranolol hydrochloride],1.12,1.16,0.858,1.06
O=C(CCCCCCC(=O)Nc1ccccc1)NO [Vorinostat],1.05,0.871,0.923,1.04
C[C@]12CC[C@@H]3c4ccc(O)cc4C[C@@H](CCCCCCCCCS(=O)CCCC(F)(F)C(F)(F)F)[C@H]3[C@@H]1CC[C@@H]2O (some centres undefined) [Fulvestrant],1.05,0.817,0.987,0.809
CCCCCCCCCCCCCCCCOP(=O)([O-])OCC[N+](C)(C)C [Miltefosine],1.01,1.17,0.843,0.936
O=C(O)CCc1nc2ccccc2[nH]1 [Procodazole],1.38,1.02,1.09,1
CC/C(=C(\c1ccccc1)c1ccc(OCCN(C)C)cc1)c1ccccc1.O=C(O)CC(O)(CC(=O)O)C(=O)O [Tamoxifen Z-isomer citrate],1.26,0.977,0.873,1.16
